# From PubChem BioAssay AID1159580 (chemical genetic matrix, 2015)
# Where “and” joins values, the source holds several entries; their conditions need not be identical. Identical values can stand only once. Out of some 5,500 compounds screened, about 2,000 (36%) were called active. Not shown: some 18% with an inconclusive outcome. The list shows a part of the results. Values without a mark were called inactive. No stated cut-off is given here; in the data, active means normalized growth mostly below about 0.91 (no sharp cut-off); inconclusive means no clear call, values can overlap the other calls; inactive means mostly above about 0.92.
# Assay: chemical genetic growth profiling, strain panel (AID 1159580);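 further: tested at 20 µM; growth read once vehicle control cultures reached saturation at 30 °C; 1 = growth at the plate median or of vehicle wells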
# Settings: growth OD
compound,measurement,setting,value
CC(C(=O)O)c1cccc(Oc2ccccc2)c1 (configuration not stated),normalized growth,"S. cerevisiae deletion strains, locus YAL013W, strain DEP1, stronger effect = lower value",0.963
same,normalized growth,"S. cerevisiae deletion strains, locus YBR021W, strain FUR4, stronger effect = lower value",0.983
same,normalized growth,"S. cerevisiae deletion strains, locus YBR229C, strain ROT2, stronger effect = lower value",0.94
same,normalized growth,"S. cerevisiae deletion strains, locus YCL029C, strain bik1, stronger effect = lower value",0.98
same,normalized growth,"S. cerevisiae deletion strains, locus YDL035C, strain GPR1, stronger effect = lower value",0.983
same,normalized growth,"S. cerevisiae deletion strains, locus YDL074C, strain BRE1, stronger effect = lower value",0.997
same,normalized growth,"S. cerevisiae deletion strains, locus YDL101C, strain DUN1, stronger effect = lower value",0.96
same,normalized growth,"S. cerevisiae deletion strains, locus YDL134C, strain PPH21, stronger effect = lower value",0.976
same,normalized growth,"S. cerevisiae deletion strains, locus YDL185W, strain tfp1, stronger effect = lower value",0.948
same,normalized growth,"S. cerevisiae deletion strains, locus YDL192W, strain arf1, stronger effect = lower value",0.973
same,normalized growth,"S. cerevisiae deletion strains, locus YDR101C, strain arx1, stronger effect = lower value",0.984
same,normalized growth,"S. cerevisiae deletion strains, locus YDR150W, strain NUM1, stronger effect = lower value",0.947
same,normalized growth,"S. cerevisiae deletion strains, locus YDR162C, strain NBP2, stronger effect = lower value",0.969
same,normalized growth,"S. cerevisiae deletion strains, locus YDR318W, strain mcm21, stronger effect = lower value",0.988
same,normalized growth,"S. cerevisiae deletion strains, locus YDR388W, stronger effect = lower value",0.978
same,normalized growth,"S. cerevisiae deletion strains, locus YDR502C, strain sam2, stronger effect = lower value",0.981
same,normalized growth,"S. cerevisiae deletion strains, locus YEL061C, strain CIN8, stronger effect = lower value",0.973
same,normalized growth,"S. cerevisiae deletion strains, locus YER110C, stronger effect = lower value",0.967
same,normalized growth,"S. cerevisiae deletion strains, locus YER155C, strain BEM2, stronger effect = lower value",0.958
same,normalized growth,"S. cerevisiae deletion strains, locus YER167W, strain BCK2, stronger effect = lower value",0.988
same,normalized growth,"S. cerevisiae deletion strains, locus YGL078C, strain dbp3, stronger effect = lower value",0.959
same,normalized growth,"S. cerevisiae deletion strains, locus YGL086W, strain mad1, stronger effect = lower value",0.98
same,normalized growth,"S. cerevisiae deletion strains, locus YGL248W, strain PDE1, stronger effect = lower value",0.974
same,normalized growth,"S. cerevisiae deletion strains, locus YGR078C, strain PAC10, stronger effect = lower value",0.999
same,normalized growth,"S. cerevisiae deletion strains, locus YGR135W, strain pre9, stronger effect = lower value",0.985
same,normalized growth,"S. cerevisiae deletion strains, locus YGR229C, strain SMI1, stronger effect = lower value",0.974
same,normalized growth,"S. cerevisiae deletion strains, locus YGR252W, strain gcn5, stronger effect = lower value",0.957
same,normalized growth,"S. cerevisiae deletion strains, locus YHR030C, strain SLT2, stronger effect = lower value",0.978 and 0.9
same,normalized growth,"S. cerevisiae deletion strains, locus YHR079C, strain IRE1 (second series), stronger effect = lower value",0.972
same,normalized growth,"S. cerevisiae deletion strains, locus YHR079C, strain IRE1, stronger effect = lower value",0.892
same,normalized growth,"S. cerevisiae deletion strains, locus YHR094C, strain hxt1, stronger effect = lower value",0.965
same,normalized growth,"S. cerevisiae deletion strains, locus YHR129C, strain ARP1, stronger effect = lower value",0.983
same,normalized growth,"S. cerevisiae deletion strains, locus YHR200W, strain rpn10, stronger effect = lower value",0.98
same,normalized growth,"S. cerevisiae deletion strains, locus YIL066C, strain RNR3, stronger effect = lower value",0.964
same,normalized growth,"S. cerevisiae deletion strains, locus YIL073C, strain SPO22, stronger effect = lower value",0.965
same,normalized growth,"S. cerevisiae deletion strains, locus YIL125W, strain kgd1, stronger effect = lower value",0.944
same,normalized growth,"S. cerevisiae deletion strains, locus YIR030C, strain dcg1, stronger effect = lower value",0.962
same,normalized growth,"S. cerevisiae deletion strains, locus YJL095W, strain BCK1, stronger effect = lower value",1.05 and 0.905
same,normalized growth,"S. cerevisiae deletion strains, locus YJL134W, strain LCB3, stronger effect = lower value",0.962
same,normalized growth,"S. cerevisiae deletion strains, locus YJL168C, strain set2, stronger effect = lower value",0.967
same,normalized growth,"S. cerevisiae deletion strains, locus YJL187C, strain SWE1 (second series), stronger effect = lower value",0.983
same,normalized growth,"S. cerevisiae deletion strains, locus YJR043C, strain POL32, stronger effect = lower value",1
same,normalized growth,"S. cerevisiae deletion strains, locus YJR066W, strain TOR1, stronger effect = lower value",0.856
same,normalized growth,"S. cerevisiae deletion strains, locus YJR075W, strain HOC1, stronger effect = lower value",0.998
same,normalized growth,"S. cerevisiae deletion strains, locus YKL009W, strain mrt4, stronger effect = lower value",0.879
same,normalized growth,"S. cerevisiae deletion strains, locus YKL068W, stronger effect = lower value",0.937 (active)
same,normalized growth,"S. cerevisiae deletion strains, locus YKL085W, strain MDH1 (second series), stronger effect = lower value",0.919 (active)
same,normalized growth,"S. cerevisiae deletion strains, locus YKL085W, strain MDH1, stronger effect = lower value",0.919 (active)
same,normalized growth,"S. cerevisiae deletion strains, locus YKL190W, strain CNB1, stronger effect = lower value",0.979
same,normalized growth,"S. cerevisiae deletion strains, locus YKR001C, strain vps1, stronger effect = lower value",0.947
same,normalized growth,"S. cerevisiae deletion strains, locus YLR039C, strain RIC1, stronger effect = lower value",0.842
same,normalized growth,"S. cerevisiae deletion strains, locus YLR058C, strain SHM2, stronger effect = lower value",0.957
same,normalized growth,"S. cerevisiae deletion strains, locus YLR102C, strain apc9, stronger effect = lower value",0.97
same,normalized growth,"S. cerevisiae deletion strains, locus YLR113W, strain HOG1, stronger effect = lower value",0.828 (active)
same,normalized growth,"S. cerevisiae deletion strains, locus YLR262C, strain YPT6, stronger effect = lower value",0.859
same,normalized growth,"S. cerevisiae deletion strains, locus YLR268W, strain sec22, stronger effect = lower value",1.04
same,normalized growth,"S. cerevisiae deletion strains, locus YLR330W, strain CHS5, stronger effect = lower value",0.956
same,normalized growth,"S. cerevisiae deletion strains, locus YLR342W, strain FKS1 (second series), stronger effect = lower value",0.999
same,normalized growth,"S. cerevisiae deletion strains, locus YLR371W, strain rom2, stronger effect = lower value",0.962
same,normalized growth,"S. cerevisiae deletion strains, locus YLR418C, strain cdc73, stronger effect = lower value",0.99
same,normalized growth,"S. cerevisiae deletion strains, locus YML016C, strain PPZ1, stronger effect = lower value",0.97
same,normalized growth,"S. cerevisiae deletion strains, locus YML032C, strain rad52, stronger effect = lower value",0.987
same,normalized growth,"S. cerevisiae deletion strains, locus YML124C, strain tub3, stronger effect = lower value",0.968
same,normalized growth,"S. cerevisiae deletion strains, locus YMR078C, strain ctf18, stronger effect = lower value",0.953
same,normalized growth,"S. cerevisiae deletion strains, locus YMR223W, strain ubp8, stronger effect = lower value",0.968
same,normalized growth,"S. cerevisiae deletion strains, locus YMR263W, strain SAP30, stronger effect = lower value",0.982
same,normalized growth,"S. cerevisiae deletion strains, locus YMR307W, strain GAS1, stronger effect = lower value",0.953
same,normalized growth,"S. cerevisiae deletion strains, locus YNL067W, strain RPL9B, stronger effect = lower value",1
same,normalized growth,"S. cerevisiae deletion strains, locus YNL128W, strain TEP1, stronger effect = lower value",0.966
same,normalized growth,"S. cerevisiae deletion strains, locus YNL153C, strain GIM3, stronger effect = lower value",0.997
same,normalized growth,"S. cerevisiae deletion strains, locus YNL183C, strain NPR1, stronger effect = lower value",0.864
same,normalized growth,"S. cerevisiae deletion strains, locus YNL233W, strain BNI4, stronger effect = lower value",1
same,normalized growth,"S. cerevisiae deletion strains, locus YNL250W, strain rad50, stronger effect = lower value",0.941
same,normalized growth,"S. cerevisiae deletion strains, locus YNL271C, strain bni1, stronger effect = lower value",0.951
same,normalized growth,"S. cerevisiae deletion strains, locus YNL298W, strain CLA4, stronger effect = lower value",0.929
same,normalized growth,"S. cerevisiae deletion strains, locus YNL307C, strain MCK1, stronger effect = lower value",0.979
same,normalized growth,"S. cerevisiae deletion strains, locus YNL322C, strain KRE1, stronger effect = lower value",0.969
same,normalized growth,"S. cerevisiae deletion strains, locus YNR052C, strain pop2, stronger effect = lower value",0.98
same,normalized growth,"S. cerevisiae deletion strains, locus YOL006C, strain TOP1, stronger effect = lower value",1
same,normalized growth,"S. cerevisiae deletion strains, locus YOL012C, strain htz1",1.04
same,normalized growth,"S. cerevisiae deletion strains, locus YOL147C, strain pex11, stronger effect = lower value",0.975
same,normalized growth,"S. cerevisiae deletion strains, locus YOR061W, strain CKA2, stronger effect = lower value",0.964
same,normalized growth,"S. cerevisiae deletion strains, locus YOR069W, strain VPS5, stronger effect = lower value",0.966
same,normalized growth,"S. cerevisiae deletion strains, locus YOR136W, strain idh2, stronger effect = lower value",0.977
same,normalized growth,"S. cerevisiae deletion strains, locus YOR144C, strain elg1, stronger effect = lower value",0.972
same,normalized growth,"S. cerevisiae deletion strains, locus YOR184W, strain ser1, stronger effect = lower value",0.98
same,normalized growth,"S. cerevisiae deletion strains, locus YOR231W, strain MKK1, stronger effect = lower value",0.894
same,normalized growth,"S. cerevisiae deletion strains, locus YOR316C, strain cot1, stronger effect = lower value",0.962
same,normalized growth,"S. cerevisiae deletion strains, locus YPL055C, strain LGE1, stronger effect = lower value",0.964
same,normalized growth,"S. cerevisiae deletion strains, locus YPL241C, strain CIN2, stronger effect = lower value",0.976
same,normalized growth,"S. cerevisiae deletion strains, locus YPL256C, strain CLN2, stronger effect = lower value",0.851
same,normalized growth,"S. cerevisiae deletion strains, locus YPR119W, strain clb2, stronger effect = lower value",0.958
same,normalized growth,"S. cerevisiae deletion strains, locus YPR141C, strain kar3, stronger effect = lower value",0.921
same,normalized growth,"S. cerevisiae deletion strains, locus YPR163C, strain tif3, stronger effect = lower value",0.986
same,normalized growth,"S. cerevisiae deletion strains, locus YPR167C, strain met16, stronger effect = lower value",0.975
same,normalized growth,"S. cerevisiae deletion strains, strain wtn01, stronger effect = lower value",0.983
same,normalized growth,"S. cerevisiae strains, strain wild type, stronger effect = lower value",0.973
